In the supplement of paper PMC11732987, “Enantioselective OTUD7B fragment discovery through chemoproteomics screening and high-throughput optimisation” (Communications Chemistry, 2025):

Columns and labels:
Test in all cases: log2 ratio of Biotin-Ahx-Ub-VS probe labelling (fragment/DMSO); higher = less target engagement (more negative = stronger competition), active = hit call of the paper (q ≤ 0.05, log2 ratio ≤ -1)
Conditions in all cases: compound concentration: 200 uM; treatment time: 3 h
OTUD6B = molecular target: T1, OTUD6B (UniProt Q8N6M0)
T1 sequence (whole entry): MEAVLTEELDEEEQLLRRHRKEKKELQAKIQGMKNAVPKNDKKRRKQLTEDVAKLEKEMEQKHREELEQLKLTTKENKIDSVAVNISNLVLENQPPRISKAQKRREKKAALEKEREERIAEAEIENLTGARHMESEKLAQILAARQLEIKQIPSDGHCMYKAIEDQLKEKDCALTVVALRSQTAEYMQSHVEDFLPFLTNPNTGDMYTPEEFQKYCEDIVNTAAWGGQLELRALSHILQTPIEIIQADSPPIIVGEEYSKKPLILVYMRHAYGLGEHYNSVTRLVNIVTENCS
Outline: (§1)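 Each value is an average log2 ratio of fragment to vehicle, tested by unpaired t-test. The underlying Spectronaut label-free quantities were global-median-normalised, and only proteins with ≥2 unique peptides were included. Triplicate HEK293T lysate samples (495 µg) were exposed to fragment at 200 µM or vehicle for 3 h, then to Biotin-Ahx-Ub-VS at 0.5 µM final for 1 h, before NeutrAvidin enrichment of labelled DUBs, LysC and trypsin digestion, and diaPASEF LC-MS/MS.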

OTUD7B = molecular target: T2, OTUD7B (UniProt Q6GQQ9)
T2 sequence (whole entry): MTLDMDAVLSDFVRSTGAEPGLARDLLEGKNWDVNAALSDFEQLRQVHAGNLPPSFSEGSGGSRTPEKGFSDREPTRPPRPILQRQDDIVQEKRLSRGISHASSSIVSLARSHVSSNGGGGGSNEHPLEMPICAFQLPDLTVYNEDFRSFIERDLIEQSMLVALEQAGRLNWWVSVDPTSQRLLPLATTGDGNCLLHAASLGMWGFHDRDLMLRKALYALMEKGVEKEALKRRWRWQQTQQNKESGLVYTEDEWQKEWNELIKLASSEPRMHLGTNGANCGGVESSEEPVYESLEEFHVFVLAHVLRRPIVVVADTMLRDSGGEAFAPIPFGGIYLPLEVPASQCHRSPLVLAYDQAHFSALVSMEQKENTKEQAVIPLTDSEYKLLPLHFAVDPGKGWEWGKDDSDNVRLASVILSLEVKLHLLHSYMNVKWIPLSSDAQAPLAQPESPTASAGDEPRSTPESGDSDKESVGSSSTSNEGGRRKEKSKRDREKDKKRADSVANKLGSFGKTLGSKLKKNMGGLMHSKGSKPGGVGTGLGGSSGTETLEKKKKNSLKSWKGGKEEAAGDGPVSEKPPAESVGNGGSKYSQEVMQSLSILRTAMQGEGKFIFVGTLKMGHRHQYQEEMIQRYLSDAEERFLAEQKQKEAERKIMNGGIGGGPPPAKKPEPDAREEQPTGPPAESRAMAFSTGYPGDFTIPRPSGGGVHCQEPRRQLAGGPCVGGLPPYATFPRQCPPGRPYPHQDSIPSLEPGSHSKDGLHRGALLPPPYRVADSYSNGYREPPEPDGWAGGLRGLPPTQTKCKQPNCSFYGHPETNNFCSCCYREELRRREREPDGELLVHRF
Outline: as §1

PRPF8 = PRPF8 (UniProt Q6P2Q9)
Outline: as §1

PSMD7 = molecular target: T3, PSMD7 (UniProt P51665)
T3 sequence (whole entry): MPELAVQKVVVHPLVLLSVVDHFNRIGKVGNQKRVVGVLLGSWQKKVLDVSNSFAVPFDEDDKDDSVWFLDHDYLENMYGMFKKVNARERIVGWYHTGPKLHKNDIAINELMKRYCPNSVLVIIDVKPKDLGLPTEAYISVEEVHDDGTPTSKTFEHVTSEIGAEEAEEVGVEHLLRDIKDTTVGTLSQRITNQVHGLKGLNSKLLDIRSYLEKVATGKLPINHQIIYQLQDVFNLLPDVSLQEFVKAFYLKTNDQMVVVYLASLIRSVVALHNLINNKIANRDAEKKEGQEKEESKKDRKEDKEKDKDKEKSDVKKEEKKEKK
Outline: as §1

UCHL1 = UCHL1 (UniProt P09936)
Sequence of UCHL1 (P09936 whole entry, looked up): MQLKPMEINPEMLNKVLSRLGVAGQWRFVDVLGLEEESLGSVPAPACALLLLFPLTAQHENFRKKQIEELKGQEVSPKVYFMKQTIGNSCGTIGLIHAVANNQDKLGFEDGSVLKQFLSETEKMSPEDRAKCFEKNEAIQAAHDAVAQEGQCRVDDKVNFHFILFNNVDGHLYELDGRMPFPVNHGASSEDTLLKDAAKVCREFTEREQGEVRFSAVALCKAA
Outline: as §1

UCHL3 = molecular target: T4, UCHL3 (UniProt P15374)
T4 sequence (whole entry): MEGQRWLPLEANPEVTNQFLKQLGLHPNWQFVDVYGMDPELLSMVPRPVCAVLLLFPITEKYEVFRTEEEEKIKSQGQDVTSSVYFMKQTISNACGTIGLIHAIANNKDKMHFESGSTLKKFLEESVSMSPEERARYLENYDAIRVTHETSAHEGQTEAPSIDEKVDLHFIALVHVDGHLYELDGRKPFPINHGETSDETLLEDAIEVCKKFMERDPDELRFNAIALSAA
Outline: as §1

UCHL5 = molecular target: T5, UCHL5 (UniProt Q9Y5K5)
T5 sequence (whole entry): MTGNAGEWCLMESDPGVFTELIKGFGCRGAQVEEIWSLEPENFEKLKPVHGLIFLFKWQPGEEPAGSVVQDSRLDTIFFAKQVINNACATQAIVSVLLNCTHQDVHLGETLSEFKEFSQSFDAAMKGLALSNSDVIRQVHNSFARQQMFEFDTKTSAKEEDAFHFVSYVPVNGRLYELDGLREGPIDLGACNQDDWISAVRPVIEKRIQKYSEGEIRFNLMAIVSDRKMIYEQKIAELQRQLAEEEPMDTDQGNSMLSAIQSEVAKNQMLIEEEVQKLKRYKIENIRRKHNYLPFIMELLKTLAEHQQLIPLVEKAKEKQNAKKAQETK
Outline: as §1

USP10 = USP10 (UniProt Q14694)
Sequence of USP10 (Q14694 whole entry): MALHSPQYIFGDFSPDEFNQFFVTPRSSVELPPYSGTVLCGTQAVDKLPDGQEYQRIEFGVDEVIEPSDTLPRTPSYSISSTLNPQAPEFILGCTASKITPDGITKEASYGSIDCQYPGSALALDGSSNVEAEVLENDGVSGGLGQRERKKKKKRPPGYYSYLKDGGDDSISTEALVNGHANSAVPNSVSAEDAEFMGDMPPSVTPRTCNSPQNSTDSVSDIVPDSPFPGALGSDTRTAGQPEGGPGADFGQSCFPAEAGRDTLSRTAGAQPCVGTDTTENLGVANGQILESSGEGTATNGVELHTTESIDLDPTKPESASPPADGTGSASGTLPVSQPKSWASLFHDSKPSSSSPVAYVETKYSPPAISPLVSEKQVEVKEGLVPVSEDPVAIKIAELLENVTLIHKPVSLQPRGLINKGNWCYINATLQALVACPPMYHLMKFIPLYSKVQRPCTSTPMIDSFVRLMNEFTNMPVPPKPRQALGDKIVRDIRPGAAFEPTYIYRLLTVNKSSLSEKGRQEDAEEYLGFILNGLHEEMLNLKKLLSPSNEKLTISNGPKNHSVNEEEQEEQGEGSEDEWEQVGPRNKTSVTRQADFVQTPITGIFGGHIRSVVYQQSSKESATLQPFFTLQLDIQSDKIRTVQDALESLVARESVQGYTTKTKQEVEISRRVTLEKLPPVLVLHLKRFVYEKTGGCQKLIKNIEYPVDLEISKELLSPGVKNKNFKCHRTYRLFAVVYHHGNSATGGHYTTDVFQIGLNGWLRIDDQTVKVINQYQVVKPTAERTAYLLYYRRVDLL
Outline: as §1

USP15 = molecular target: T6, USP15 (UniProt Q9Y4E8)
T6 sequence (whole entry): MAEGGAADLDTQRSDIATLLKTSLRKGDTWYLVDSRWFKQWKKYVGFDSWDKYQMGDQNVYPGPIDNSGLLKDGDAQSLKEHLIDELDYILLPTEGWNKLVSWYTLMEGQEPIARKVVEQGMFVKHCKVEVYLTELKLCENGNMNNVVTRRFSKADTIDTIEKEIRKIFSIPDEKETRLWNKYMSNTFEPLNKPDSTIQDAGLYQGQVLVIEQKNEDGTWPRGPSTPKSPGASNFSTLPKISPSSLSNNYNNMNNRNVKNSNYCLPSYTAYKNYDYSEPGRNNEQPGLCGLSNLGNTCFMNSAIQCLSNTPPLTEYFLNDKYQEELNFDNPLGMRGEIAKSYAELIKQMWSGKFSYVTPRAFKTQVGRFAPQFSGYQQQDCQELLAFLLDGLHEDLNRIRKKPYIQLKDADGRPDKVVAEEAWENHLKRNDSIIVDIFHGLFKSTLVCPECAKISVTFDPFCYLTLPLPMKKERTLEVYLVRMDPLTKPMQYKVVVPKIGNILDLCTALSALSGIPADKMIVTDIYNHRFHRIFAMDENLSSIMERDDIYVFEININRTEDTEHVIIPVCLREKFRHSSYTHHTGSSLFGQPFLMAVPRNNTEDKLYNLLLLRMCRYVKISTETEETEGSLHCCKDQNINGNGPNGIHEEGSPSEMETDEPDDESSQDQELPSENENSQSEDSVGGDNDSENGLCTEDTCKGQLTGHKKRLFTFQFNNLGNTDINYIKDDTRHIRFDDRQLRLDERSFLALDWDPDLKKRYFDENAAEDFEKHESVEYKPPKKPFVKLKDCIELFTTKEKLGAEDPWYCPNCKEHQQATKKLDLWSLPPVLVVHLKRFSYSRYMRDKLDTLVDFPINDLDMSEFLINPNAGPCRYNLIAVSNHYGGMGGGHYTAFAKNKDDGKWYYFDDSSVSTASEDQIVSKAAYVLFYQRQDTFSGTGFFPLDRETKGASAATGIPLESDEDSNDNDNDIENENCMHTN
Outline: as §1

USP16 = USP16 (UniProt Q9Y5T5)
Sequence of USP16 (Q9Y5T5 whole entry, looked up): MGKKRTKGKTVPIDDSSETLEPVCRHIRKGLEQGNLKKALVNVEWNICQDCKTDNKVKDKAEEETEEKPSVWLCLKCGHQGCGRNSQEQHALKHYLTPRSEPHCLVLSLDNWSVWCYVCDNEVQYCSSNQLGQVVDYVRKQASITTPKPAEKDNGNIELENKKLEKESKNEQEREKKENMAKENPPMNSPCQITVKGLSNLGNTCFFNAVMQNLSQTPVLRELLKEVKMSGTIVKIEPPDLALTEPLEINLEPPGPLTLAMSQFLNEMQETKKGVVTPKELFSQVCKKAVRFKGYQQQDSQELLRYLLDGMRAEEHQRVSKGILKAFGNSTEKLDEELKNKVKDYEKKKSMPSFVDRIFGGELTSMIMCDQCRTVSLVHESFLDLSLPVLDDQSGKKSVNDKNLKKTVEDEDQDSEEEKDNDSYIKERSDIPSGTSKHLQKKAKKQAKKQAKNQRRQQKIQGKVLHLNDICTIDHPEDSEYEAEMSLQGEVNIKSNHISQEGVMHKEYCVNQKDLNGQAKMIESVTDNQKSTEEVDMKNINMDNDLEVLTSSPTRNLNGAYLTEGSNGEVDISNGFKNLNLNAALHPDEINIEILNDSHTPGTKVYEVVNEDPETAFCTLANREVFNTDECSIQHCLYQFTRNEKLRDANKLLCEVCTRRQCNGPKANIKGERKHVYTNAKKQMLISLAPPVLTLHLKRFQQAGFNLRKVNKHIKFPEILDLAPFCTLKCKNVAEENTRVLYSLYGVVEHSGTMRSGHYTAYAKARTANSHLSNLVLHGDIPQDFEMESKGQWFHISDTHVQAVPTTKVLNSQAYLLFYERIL
Outline: as §1

Measured: log2 ratio of Biotin-Ahx-Ub-VS probe labelling

N#Cc1ccc(Cl)cc1NC(=O)CCl
active: OTUD7B -1.73 | UCHL1 -1.01
inactive: OTUD6B -0.0498 | PRPF8 0.00848 | PSMD7 -0.0625 | UCHL3 0.385 | UCHL5 0.0193 | USP10 -0.153 | USP15 -0.0346 | USP16 -0.655
